Results on 8 molecules are retold here after PubChem BioAssay (NCI).

Some test systems named below: SR leukemia; OVCAR-8 ovarian; OVCAR-5 ovarian; OVCAR-4 ovarian; SK-OV-3 ovarian; IGROV1 ovarian; OVCAR-3 ovarian; HS 578T breast; NCI/ADR-RES ovarian; T-47D breast; BT-549 breast; MDA-MB-435 melanoma; SW-620 colon; MCF7 breast; HCT-116 colon; HCC-2998 colon; KM12 colon; RPMI-8226 leukemia.
Common to all, as to experiment: NCI-60 one-dose screen, 48 h (100 = growth as untreated, 0 = no growth, -100 = all killed)
What all share (settings): 10 µM unless noted

About 83,000 compounds went through this panel and 20% of them were active in at least one assay; those are over-represented in the sample as a whole.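 Values shown are percent growth following 48 h exposure of cells in 96-well plates to a single concentration of compound; below 10 was considered active.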 Values without a mark were called inactive. The source made the active and inactive calls.

On to `NS(=O)(=O)c1ccc(Nc2nc(N/N=C/CCc3ccccc3)nc(Nc3ccccc3)n2)cc1`, for which the growth in the experiment on SR leukemia was 91.5%; with OVCAR-8 ovarian it was 104%; in the experiment on OVCAR-5 ovarian it was 103%; in the experiment with OVCAR-4 ovarian, 104%; in the experiment with SK-OV-3 ovarian, 104%; in the experiment on IGROV1 ovarian it was 106%. In addition, the growth is 117% in the experiment with OVCAR-3 ovarian; 96.8% in the experiment on HS 578T breast; 113% with NCI/ADR-RES ovarian; 102% in the experiment on T-47D breast; 99.4% with BT-549 breast; 101% in the experiment on MDA-MB-435 melanoma. Also, the growth in the experiment with SW-620 colon is 104%; with MCF7 breast, 96.3%; in the experiment with HCT-116 colon, 103%; with HCC-2998 colon, 113%; with KM12 colon, 109%.
As to `NC(N)=Nc1ccc(Oc2cccc(NC(N)=Nc3ccc(I)cc3F)c2)cc1`, the growth in the experiment with SR leukemia was 48.1%; with OVCAR-8 ovarian it was 90.5%; in the experiment with OVCAR-5 ovarian, 65.5%; in the experiment with OVCAR-4 ovarian it was 81.3%; in the experiment with SK-OV-3 ovarian, 70.1%; in the experiment with IGROV1 ovarian it was 32.9%. Also, the growth was 75.7% in the experiment with OVCAR-3 ovarian; 61.1% in the experiment with HS 578T breast; 100% with NCI/ADR-RES ovarian; 75.3% with T-47D breast; 87.6% in the experiment on BT-549 breast; 85% in the experiment with MDA-MB-435 melanoma. In addition, the growth is 89.5% in the experiment on SW-620 colon; 63.3% in the experiment with MCF7 breast; 90.5% with HCT-116 colon; 102% in the experiment with HCC-2998 colon; 79.3% in the experiment with KM12 colon.
On to `Cc1c(Cl)cccc1S(=O)(=O)Nc1ccc2c(c1)C(=O)N(C1CCC(=O)NC1=O)C2=O` (stereo unspecified), for which the growth with SR leukemia was 97.1%; with OVCAR-8 ovarian, 47.8%; with OVCAR-5 ovarian, 97.3%; with OVCAR-4 ovarian it was 69.1%; with SK-OV-3 ovarian, 106%; in the experiment on IGROV1 ovarian, 64.1%. The growth in the experiment on OVCAR-3 ovarian was 105%; in the experiment with HS 578T breast it was 67.3%; in the experiment on NCI/ADR-RES ovarian, 73.3%; with T-47D breast, 44%; in the experiment with BT-549 breast, 63.9%; in the experiment with MDA-MB-435 melanoma it was 96.2%. Moreover, the growth with SW-620 colon is 44.8%; in the experiment on MCF7 breast, 88.2%; in the experiment on HCT-116 colon, 107%; in the experiment with HCC-2998 colon, 67.9%; with KM12 colon, 92.2%.
Take `CC(c1ccccc1)N1CSc2nc3ncncc3n2C1` (stereo unspecified): the growth in the experiment on SR leukemia is 88.2%; in the experiment with RPMI-8226 leukemia it was 26.4%; in the experiment on OVCAR-5 ovarian it was 39.7%; in the experiment with OVCAR-4 ovarian, 27.1%; in the experiment on SK-OV-3 ovarian, 24.8%; in the experiment with IGROV1 ovarian, 45.5%. Also, the growth in the experiment on OVCAR-3 ovarian was 33.1%; in the experiment with HS 578T breast, 64.2%; with NCI/ADR-RES ovarian, 26.7%; with T-47D breast, 34%; in the experiment with BT-549 breast it was 59%; in the experiment with MDA-MB-435 melanoma, 23.5%. In addition, the growth in the experiment with SW-620 colon is 41.1%; with MCF7 breast it was 5.38% (active); with HCT-116 colon, 19.2%; in the experiment on HCC-2998 colon it was 23.8%; with KM12 colon, 21.8%.
In the case of `NC(=O)c1cccc(C#CCNC[C@H]2C[C@@H](n3ccc4c(Cl)ncnc43)[C@H](O)[C@@H]2O)c1`, the growth with SR leukemia is 112%; in the experiment on OVCAR-8 ovarian it was 101%; in the experiment with OVCAR-5 ovarian it was 98.4%; with OVCAR-4 ovarian it was 111%; with SK-OV-3 ovarian it was 105%; with IGROV1 ovarian, 101%. The growth in the experiment on OVCAR-3 ovarian was 113%; in the experiment with HS 578T breast, 101%; in the experiment with NCI/ADR-RES ovarian, 106%; in the experiment on T-47D breast, 96.6%; in the experiment with BT-549 breast, 102%; with MDA-MB-435 melanoma it was -89.6% (active). Moreover, the growth was 104% in the experiment with SW-620 colon; 96.5% in the experiment on MCF7 breast; 104% in the experiment on HCT-116 colon; 107% in the experiment on HCC-2998 colon; 106% in the experiment with KM12 colon.
Consider `CC1=NC2=NC(=O)/C(=C3/N=C(C)C=C(c4ccccc4)N3N)NN2C(c2ccccc2)=C1`, for which the growth in the experiment on SR leukemia is 116%; with RPMI-8226 leukemia it was 111%; with OVCAR-5 ovarian, 101%; in the experiment with OVCAR-4 ovarian it was 96.7%; in the experiment on SK-OV-3 ovarian, 98.8%; with IGROV1 ovarian, 70.1%. In addition, the growth in the experiment on OVCAR-3 ovarian was 108%; with HS 578T breast it was 116%; with NCI/ADR-RES ovarian it was 108%; with T-47D breast, 102%; in the experiment with BT-549 breast it was 111%; in the experiment with MDA-MB-435 melanoma it was 108%. The growth in the experiment on SW-620 colon is 108%; in the experiment on MCF7 breast it was 93.6%; in the experiment with HCT-116 colon, 102%; with HCC-2998 colon, 110%; with KM12 colon, 98.4%.
In the case of `CC1=NC2=NN3C(=NN2C(c2ccccc2)=C1)N=NC(c1ccc(Br)cc1)=C3c1ccc(Br)cc1`, the growth in the experiment on SR leukemia is 102%; in the experiment on RPMI-8226 leukemia, 111%; with OVCAR-5 ovarian it was 104%; with OVCAR-4 ovarian it was 108%; in the experiment on SK-OV-3 ovarian, 116%; in the experiment with IGROV1 ovarian it was 99.3%. Moreover, the growth with OVCAR-3 ovarian was 114%; with HS 578T breast, 105%; in the experiment on NCI/ADR-RES ovarian, 119%; in the experiment with T-47D breast, 108%; with BT-549 breast it was 115%; in the experiment on MDA-MB-435 melanoma, 110%. Further, the growth was 96.6% in the experiment on SW-620 colon; 94.4% with MCF7 breast; 117% with HCT-116 colon; 112% in the experiment on HCC-2998 colon; 104% in the experiment on KM12 colon.
`O=C1CCC(N2C(=O)c3ccc(NS(=O)(=O)c4ccccc4OC(F)(F)F)cc3C2=O)C(=O)N1` (stereo unspecified): the growth in the experiment on SR leukemia was 77.4%; in the experiment on OVCAR-8 ovarian, 10.9%; in the experiment on OVCAR-5 ovarian, 85.3%; with OVCAR-4 ovarian, 22.8%; in the experiment with SK-OV-3 ovarian, 82.3%; in the experiment with IGROV1 ovarian, 23.5%. The growth with OVCAR-3 ovarian was 86.2%; in the experiment with HS 578T breast it was 13.7%; in the experiment with NCI/ADR-RES ovarian it was 19.7%; with T-47D breast, 16.2%; with BT-549 breast, 14.8%; with MDA-MB-435 melanoma it was 64.4%. Moreover, the growth with SW-620 colon was 20.2%; with MCF7 breast it was 44.5%; in the experiment with HCT-116 colon, 96.8%; with HCC-2998 colon, 11%; with KM12 colon, 40.6%.
